About 8,600 (12%) of roughly 69,000 compounds showed an effect of 50% or more. Many of the other results were omitted from the sample, so strong results are more common in it than they were.

This assay concerns Plasmodium berghei. The experiment in a line: Screen against P. berghei liver stage (PbLuc), transformed with Luciferase, at 10uM. In kind it is functional, HepG2. The settings on record: tested at 10 uM.
For `CCS(=O)(=O)N(C)C1CCN(c2cccc(F)c2C(C)=O)CC1`, the INHIBITION is listed as -9.35%.

As to `CC(C)NC(=O)CC(C)NCc1ccc(F)cc1Cl` (configuration not stated), the INHIBITION was determined as 53.6%.

Turning to `N[C@H]1CN(S(=O)(=O)c2cccnc2)C[C@@H]1C1CC1`, the INHIBITION came out at 1.98%.

`Cc1cc2nc(SCC(=O)N3CCCC3)n(C(C)C)c(=O)c2[nH]1`: the INHIBITION was -19.7%.

As for `CC1(C)CN(C(=O)c2cc(F)cc3[nH]cnc23)CCS1`, the INHIBITION turned out to be 10.2%.

Consider `Cc1nc(C(=O)NCc2ccc(N3CCNC(=O)C3)c(F)c2)cs1`, for which the INHIBITION is given as -11.7%.

Take `F[C@@H]1CN(CC2CC2)C[C@@H]1OCc1nc2ccccc2o1`: the INHIBITION is on record as -3.5%.

Take `CC(C(=O)N1CCN(c2ccc(F)cc2)CC1)n1cc(Br)cn1` (configuration not stated): the INHIBITION was 6.83%.

Turning to `CN1CCN(C2CCOCC2)CC12CCC(=O)N(CC1CC1)CC2` (configuration not stated), the INHIBITION stood at 5.46%.

For `CN(CCOc1cccc(F)c1)CC(=O)Nc1ccncc1`, the INHIBITION is on record as 21.55%.

As for `Cc1ccc(NC2CCN(C(=O)COc3cccc(F)c3)CC2)nn1`, the INHIBITION was 4.52%.

Turning to `O=C(NCC1CCOCC1)[C@H]1C[C@@H]2CCN(Cc3ccncc3)C[C@@H]2O1`, the INHIBITION turned out to be 10%.

For the compound `Cc1cnc(CN2CCC(N(C)Cc3noc(C4CC4)n3)C2)o1` (configuration not stated), the INHIBITION was 33.3%.

On to `Cn1cc(CN2CCOC(Cc3cccc(F)c3)C2)cn1` (configuration not stated), for which the INHIBITION was found to be 36.8%.

As to `CC(C)C(C)N(C)Cc1nnc(-c2ccco2)o1` (configuration not stated), the INHIBITION worked out at 66.9%.

On to `O=C(Cc1ccccn1)N1C[C@H](OCc2cccnc2)[C@H]2COC[C@H]21`, for which the INHIBITION is on record as -31%.

`Cc1nc(-c2cccc(N3CCC(N[C@@H]4CCOC4)CC3)c2)cs1`: the INHIBITION came to 44.1%.

Turning to `Cc1cc(C)c2cc(CNCc3ccc(C)o3)c3nn(C)c(=O)n3c2c1`, the INHIBITION was found to be 54.5%.

Consider `Cn1cccc1CNC(=O)CCCc1nnc2ccccn12`, for which the INHIBITION was -23.7%.

In the case of `Cc1c(C(=O)N2CCN(C)[C@@H]3CS(=O)(=O)C[C@@H]32)[nH]c2ccc(F)cc12`, the INHIBITION was found to be 43%.

For the compound `NC(=O)CS(=O)(=O)Cc1csc(-c2ccccc2)n1`, the INHIBITION stood at 46.6%.

On to `COc1ccc(C(C)N(C)Cc2nc3c(cnn3C)c(=O)[nH]2)cc1` (configuration not stated), for which the INHIBITION was found to be 0.7%.

For the compound `O=C(CN1C[C@H]2CC(OCc3ccccc3)C[C@H]2C1)N1CCOCC1` (some centres not stated), the INHIBITION turned out to be -2.09%.

Regarding `CN(C)c1cc2c(nn1)CCN(C(=O)c1cc3c(s1)CCCC3)C2`, the INHIBITION was found to be -2.13%.

`CCOCC(=O)Nc1cc(-c2cccc(F)c2F)n[nH]1`: the INHIBITION was 10.7%.

Take `CCN1Cc2ccccc2CC2(CCN(CC3CCC3)CC2)C1=O`: the INHIBITION came to 36.5%.

Take `Nc1cc(-c2c[nH]nc2C2CCCN2S(=O)(=O)c2ccccc2)ccn1` (configuration not stated): the INHIBITION is reported as 39.1%.

As to `Cc1ccc(-n2nnc(C(=O)NC(C)C)c2C2CC2)cc1`, the INHIBITION is 15.5%.

As for `COCCCN1Cc2cccc(NC(=O)c3cc(F)ccc3F)c2C1`, the INHIBITION is on record as 32.9%.

On to `CC(C)(C)c1nnc2n1C(C(=O)N1CCCC1)CC2` (configuration not stated), for which the INHIBITION was 21.7%.

For the compound `CCc1nc(CNc2nc3c(s2)c(C)nn3C)cs1`, the INHIBITION was determined as 63.1%.

Consider `O=C1CN(Cc2nnc(-c3ccc(Br)cc3)o2)CCN1`, for which the INHIBITION was 10.8%.

On to `Cn1ccnc1-c1nc(N2CCCCC2)ncc1-c1ccccc1F`, for which the INHIBITION is recorded as 54.8%.

`CC(=O)Nc1nc(CN2CCOC(Cn3cccn3)C2)cs1` (configuration not stated): the INHIBITION was determined as 31.3%.

For `c1cnc(N2CCC3(CC2)CN(CC2CC2)c2ccccc23)nc1`, the INHIBITION is 83.2%.

As to `CCc1oc2ccc(NS(C)(=O)=O)cc2c1C(=O)OC`, the INHIBITION worked out at 12.8%.

In the case of `CCN(C)C1COC2(CCN(C(=O)c3cccc(Cl)c3)CC2)C1` (configuration not stated), the INHIBITION is given as 0.112%.

As for `COc1c(C2CCCN2Cc2cccc(C(N)=O)c2)c(C)nn1C` (configuration not stated), the INHIBITION is given as -11.4%.

As for `CC(C)=CCN1C[C@@H]2CC[C@H]1CN(C(=O)c1ccc3c(c1)OCO3)C2`, the INHIBITION is reported as 33%.

With `CCCc1noc(C2CC(=O)N(Cc3ccccc3)C2)n1` (configuration not stated), the INHIBITION was 11.1%.

Regarding `COCCN1C[C@@H]2CN(Cc3cccc(C)n3)C[C@@H]2C1=O`, the INHIBITION is on record as 14.1%.

`COc1ccccc1C(=O)Nc1c(F)c(C(=O)NC2CCCC2)nn1C`: the INHIBITION came to 4.48%.

With `Cc1nc(Nc2ncc(C)s2)cc(C2CCCN2S(C)(=O)=O)n1` (configuration not stated), the INHIBITION was determined as 50.8%.

Regarding `CC(C)CN1C(=O)C2(CCN(Cc3cccs3)C2)c2ccccc21` (configuration not stated), the INHIBITION came out at 20.4%.

As for `CCOC1CCN(C(=O)Nc2ccc(=O)n(C)c2)CC1`, the INHIBITION stood at 33%.

Consider `Cc1nc(CNCC(C)c2nc3ccccc3o2)cs1` (configuration not stated), for which the INHIBITION is given as 20%.

Regarding `Cc1ccc(CN2C(=O)CCC23CCC(NC2CCOC2)CC3)cc1` (configuration not stated), the INHIBITION amounted to 35.8%.

In the case of `Cc1cc(C)n(NC(=O)c2ccccc2F)c(=O)c1`, the INHIBITION is reported as 47.1%.

`CN(C)c1cnn(CC(=O)N2CCN(Cc3cccs3)CC2)c(=O)c1`: the INHIBITION is recorded as 65.7%.

In the case of `Cc1nc2cc(C(=O)N3C[C@@H](C(=O)O)[C@H](C4CC4)C3)ccc2[nH]1`, the INHIBITION is 29.8%.

With `COC(=O)c1cc(C(=O)N2CCCCC2C)n(-c2ccccc2)n1` (configuration not stated), the INHIBITION is given as 13.4%.

Take `Cc1noc(C)c1CSC1CCCN(c2cnn(C)c2)C1=O` (configuration not stated): the INHIBITION amounted to -41.9%.

For the origin of these results see ChEMBL document CHEMBL4513216, “Probing the Open Global Health Chemical Diversity Library for Multistage-Active Starting Points for Next-Generation Antimalarials” (ACS Infect Dis, 2020).
